Unmarked numbers belong to inactive results.
Each compound was assayed on Ditylenchus dipsaci (assay: proportion of mobile D. dipsaci (mixed stage) relative to DMSO control (fraction of DMSO control); higher = more viable, less nematicidal, active = 0.86 or less; extreme values may be limits of the assay). Conditions: 60 µM; 5 days; temperature: 20 °C.
Procedure, shortened: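 Mobility, expressed relative to DMSO controls, is the mean of two biological replicates. The test organisms were D. dipsaci grown on pea plants in Gamborg B-5 agar and extracted into water by filter funnel, with about 20 added per well of a 96-well plate in distilled water. Compound was pinned to 60 µM final (0.6% v/v DMSO), plates were sealed and shaken at 200 rpm for 5 days at 20 °C, and mobile worms were scored under a microscope once 2 µL 1 M NaOH had been added.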

SMILES | proportion of mobile D. dipsaci
CC[C@H](C)[C@H]1O[C@]2(C=C[C@@H]1C)C[C@@H]1C[C@@H](C/C=C(\C)[C@@H](O[C@H]3C[C@H](OC)[C@@H](O[C@H]4C[C@H](OC)[C@@H](O)[C@H](C)O4)[C@H](C)O3)[C@@H](C)/C=C/C=C3\CO[C@@H]4[C@H](O)C(C)=C[C@@H](C(=O)O1)[C@]34O)O2.CO[C@H]1C[C@H](O[C@H]2[C@H](C)O[C@@H](O[C@@H]3/C(C)=C/C[C@@H]4C[C@@H](C[C@]5(C=C[C@H](C)[C@@H](C(C)C)O5)O4)OC(=O)[C@@H]4C=C(C)[C@@H](O)[C@H]5OC/C(=C\C=C\[C@@H]3C)[C@]54O)C[C@@H]2OC)O[C@@H](C)[C@@H]1O [abamectin] | 0.727 (active)
CC(C)NC(=O)N1CC(=O)N(c2cc(Cl)cc(Cl)c2)C1=O [iprodione] | 1
CNC(=O)O/N=C(\SC)C(=O)N(C)C [oxamyl] | 1
O=C(NCCc1ncc(C(F)(F)F)cc1Cl)c1ccccc1C(F)(F)F [fluopyram] | 0 (active)

Each compound was assayed on Caenorhabditis elegans L1 (N2) (assay: survival and reproduction score of C. elegans L1 (0: 0-10 living worms, 1: 11-20, 2: 21-50, 3: >50, 4: overgrown) (score 0-4); higher = more worms, less nematicidal, active = 1 or less; extreme values may be limits of the assay). Conditions: 60 µM; 6 days; temperature: 20 °C.
Procedure, shortened: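 Each 96-well well received about 20 synchronized N2 L1 worms of C. elegans, E. coli HB101 and liquid NGM, plus compound pinned to 60 µM final (0.6% v/v DMSO). Sealed plates were incubated with shaking at 200 rpm, 20 °C, for 6 days. Survival and reproduction were rated under a dissection microscope as an ordinal score of living worms per well, averaged across biological replicates. The scale spanned 0 (0–10 worms) to 4 (overgrown, starved), and there were two replicates.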

SMILES | survival and reproduction score
c1ccc2c(-c3nc(-c4ccncc4)no3)cccc2c1 | 4
c1cc(-c2noc(C34CC5CC(CC(C5)C3)C4)n2)ccn1 | 4
CCNC(=O)c1ccccc1-c1nc(-c2ccccc2)no1 | 4
COc1ccc(Cl)cc1NC(=O)CSc1nnc(-c2ccco2)o1 | 4
COc1ccc(C(=O)CSc2nnc(-c3cccc4ccccc34)o2)cc1 | 4
Clc1ccc(-c2nc(-c3ccncc3)no2)cc1Cl | 4
CC[C@H](C)[C@H]1O[C@]2(C=C[C@@H]1C)C[C@@H]1C[C@@H](C/C=C(\C)[C@@H](O[C@H]3C[C@H](OC)[C@@H](O[C@H]4C[C@H](OC)[C@@H](O)[C@H](C)O4)[C@H](C)O3)[C@@H](C)/C=C/C=C3\CO[C@@H]4[C@H](O)C(C)=C[C@@H](C(=O)O1)[C@]34O)O2.CO[C@H]1C[C@H](O[C@H]2[C@H](C)O[C@@H](O[C@@H]3/C(C)=C/C[C@@H]4C[C@@H](C[C@]5(C=C[C@H](C)[C@@H](C(C)C)O5)O4)OC(=O)[C@@H]4C=C(C)[C@@H](O)[C@H]5OC/C(=C\C=C\[C@@H]3C)[C@]54O)C[C@@H]2OC)O[C@@H](C)[C@@H]1O [abamectin] | 0 (active)
Cc1ccc(NC(=O)CSc2nnc(-c3ccco3)o2)cc1Cl | 4
c1ccc(OCc2nc(-c3cccs3)no2)cc1 | 0 (active)
COc1ccccc1-c1nc(-c2cccc(Br)c2)no1 | 4
CC(C)NC(=O)N1CC(=O)N(c2cc(Cl)cc(Cl)c2)C1=O [iprodione] | 4
CCOc1nc(C)ccc1-c1noc(-c2cccc(C)c2)n1 | 4
COc1ccc(-c2nnc(SCc3ccccc3C)o2)cc1 | 4
CCOC(=O)c1c(NC(=O)CSc2nnc(-c3ccc(Cl)cc3)o2)sc(C(C)=O)c1C | 4
Fc1ccc(OCc2nc(-c3ccc(Cl)cc3)no2)cc1 | 4
Cc1nc(CSc2nnc(-c3ccc(Cl)cc3)o2)cs1 | 4
O=C(CSc1nnc(-c2ccccc2)o1)Nc1ccc2ccccc2c1 | 4
Cn1c(SCc2nc(-c3ccccc3)no2)nnc1-c1ccco1 | 0 (active)
CCCc1ccc(-c2ccc(-c3nc(-c4ccccn4)no3)cc2)cc1 | 4
Cc1ccc(-c2noc(-c3ccco3)n2)s1 | 0 (active)

SMILES | survival and reproduction score
Brc1ccc(CSc2nnc(-c3cccnc3)o2)cc1 | 4
COc1ccc(OC(C)c2nc(-c3ccccn3)no2)cc1 (stereo not drawn) | 4
Cc1ccccc1-c1nnc(SCc2ccccc2)o1 | 3
Cc1cc(C)c(C)c(OCc2nc(-c3cccnc3)no2)c1 | 4
CNC(=O)O/N=C(\SC)C(=O)N(C)C [oxamyl] | 4
Brc1ccc(-c2nc(-c3ccncc3)no2)cc1 | 0 (active)
COc1ccc(-c2nc(C3CCCCC3)no2)cc1 | 4
O=C(CSc1nnc(-c2cccc(Cl)c2)o1)Nc1ccccc1 | 4
Cc1cnc(NC(=O)CSc2nnc(-c3cccc(Cl)c3)o2)s1 | 4
O=C(CSc1nnc(-c2ccccc2)o1)Nc1ccccc1C(F)(F)F | 4
O=C(NCCc1ncc(C(F)(F)F)cc1Cl)c1ccccc1C(F)(F)F [fluopyram] | 0 (active)
CCOc1ccccc1-c1nc(-c2ccc(NC(=O)CCc3ccc(OC)cc3)cc2)no1 | 4
Brc1ccc(OCc2nc(-c3cccs3)no2)cc1 | 4
Cc1ccc(-c2nc(-c3ccncc3)no2)cc1Cl | 0 (active)
COc1ccc(-c2noc(-c3cccc(F)c3)n2)cc1 | 4
Cc1cc(OCc2nc(-c3cccnc3)no2)ccc1Cl | 4
Fc1ccc(-c2noc(COc3ccccc3Cl)n2)cc1 | 4
O=C(CSc1nnc(-c2cccc(Cl)c2)o1)NC1CCCCC1 | 4
CCOc1cc(-c2nc(-c3cc4ccccc4nc3OC)no2)cc(OCC)c1OCC | 4

Source: the supplement of paper PMC11219838
